The list is not random: actives were taken first. Their share in the collection is about 0.9%.
PfHsp40 yeast = rescue of yeast from PfHsp40 toxicity, primary screen, S. cerevisiae, ATP luminescence. S. cerevisiae expressing PfHsp40, growth rescue. growth rescue, % at 12.5 µM. 0.68% of 340,000 active; in the data active = growth rescue above about 28%, passing the limit was not always enough; inconclusive = no clear call, values can overlap the other calls;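 note: yeast W303a lacking pdr1 and pdr3 grown in galactose medium; growth measured after three days at 30 °C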
Sa ugtP lethal = growth inhibition of ugtP-null S. aureus, primary screen, RN4220 ugtP deletion, OD600. 16 h. growth inhibition, % (test concentration not listed). 0.54% of 330,000 active; in the data active = growth inhibition above about 68%
BioA inh-1 = M. tuberculosis BioA enzyme inhibitors, primary screen, biochemical, plate reader, single point, HTS; purified M. tuberculosis BioA enzyme; inhibition, % at 9.99 µM; 7,8-diaminopelargonic acid synthase BioA (Mycobacterium tuberculosis); 0.096% of 360,000 active; in the data active = inhibition above about 40%; inconclusive = no clear call, values can overlap the other calls
Mtb betalactam = beta-lactam sensitization of Mtb H37Rv, H37Rv | M. tuberculosis H37Rv growth with meropenem, percent inhibition | inhibition, % at 25 µM | 0.27% of 330,000 active;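 note: growth measured after seven days incubation then overnight dye step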
Sa RN4220 lethal = growth inhibition of S. aureus RN4220, primary screen, OD600. AID 1259311, 2017. 16 h. 0.33% of 330,000 active. inhibition, % (no concentration beside the values); in the data active = inhibition above about 85%
BioA inh-2 = Mtb BioA enzyme inhibitors, dose response, biochemical, plate reader, cherry-pick samples, set 03. shares compounds with BioA inh-1. purified BioA enzyme. max activity, %. 310 tested, under 10 active;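 note: top concentration of the dilution series was 10 µM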
Target sequence (P9WQ81 whole entry, looked up): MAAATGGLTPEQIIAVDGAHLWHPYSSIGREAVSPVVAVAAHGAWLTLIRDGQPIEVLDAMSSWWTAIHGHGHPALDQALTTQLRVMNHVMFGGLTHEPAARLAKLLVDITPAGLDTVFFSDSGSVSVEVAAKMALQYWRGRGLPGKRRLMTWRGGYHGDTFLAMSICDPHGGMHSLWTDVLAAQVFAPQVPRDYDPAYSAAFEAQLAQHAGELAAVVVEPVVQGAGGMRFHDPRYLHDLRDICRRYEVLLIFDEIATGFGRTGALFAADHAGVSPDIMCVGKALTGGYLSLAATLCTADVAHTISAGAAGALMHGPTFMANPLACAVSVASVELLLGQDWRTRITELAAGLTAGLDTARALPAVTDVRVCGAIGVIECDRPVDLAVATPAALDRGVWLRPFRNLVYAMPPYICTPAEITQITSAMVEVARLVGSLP
HepG2 tox 2 = cytotoxicity in HepG2 cells, dose response, cytotoxicity control, cell-based, plate reader, cherry-pick, two tests | shares compounds with BioA inh-1 | AID 651898, 2012 | max activity, % | 310 tested, under 10 active
3T3 cytotox 5 = cytotoxicity in NIH3T3 fibroblasts, dose response, cytotoxicity control, cell-based, plate reader, cherry-pick, two tests; AID 651900, 2012; shares compounds with BioA inh-1; activity change, negative = cytotoxicity, % at 26 µM; 310 tested, under 10 active
A number is an active result; 0 = inactive; ? = inconclusive; - = not tested or not shown. Unless noted, the rule behind the calls is not given here.

SMILES | PfHsp40 yeast | Sa ugtP lethal | BioA inh-1 | Mtb betalactam | Sa RN4220 lethal | BioA inh-2 | HepG2 tox 2 | 3T3 cytotox 5
CN(Cc1ccccc1)C(=O)CCS(=O)(=O)c1ccc2c(c1)NC(=O)CS2 | 0 | 0 | 40.7 | 0 | 0 | 0 | 0 | 0
CCOC(=O)c1ccc2c(c1)nc(SCc1cn3ccsc3n1)n2CC | 0 | 0 | 53.3 | 0 | 0 | 0 | 0 | 0
CCN1[C@H](C(=O)NCc2ccccc2)[C@@H](CO)[C@@H]2Cn3c(ccc(-c4cccnc4)c3=O)[C@@H]21 | - | - | 41.1 | - | - | 0 | 0 | 0
O=C(O)CN1C(=O)/C(=C\c2cc(Br)ccc2OCc2ccc([N+](=O)[O-])cc2)SC1=S | 0 | 0 | 62.0 | 0 | 0 | 0 | ? | ?
O=C(/C=C/c1ccc(F)cc1)c1cc(Br)ccc1O | 0 | 0 | 0 | 0 | 0 | - | - | -
CCc1nn(CC(=O)N2CCN(Cc3ccc4c(c3)OCO4)CC2)c(=O)c2cc3occc3n12 | 0 | 0 | 56.9 | - | 0 | 0 | 0 | 0
CCCCC(=O)NC(c1ccc(Cl)cc1Cl)c1ccc2cccnc2c1O (stereo not given) | 0 | - | 0 | 0 | - | - | - | -
CCOC(=O)CNC(=O)c1sc2ncnc(N3CCc4ccccc4C3)c2c1C | 0 | 0 | 63.4 | 0 | 0 | 0 | 0 | 0
CCc1cc(C(=O)NNC(=S)Nc2cc(C)ccc2C)cs1 | 0 | 0 | 0 | 0 | 0 | - | - | -
O=C(c1ccncc1)N1CC[C@@H]2[C@@H](CO)Nc3ccc(Br)cc3[C@@H]21 | - | - | 47.6 | - | - | 0 | 0 | 0
CSCCC(NC(=O)C(=Cc1ccc(F)cc1)NC(C)=O)C(=O)O (stereo not given) | - | 0 | - | - | 0 | - | - | -
O=C(C1CC1)N1CC[C@@H]2[C@H](CO)Nc3ccc(Br)cc3[C@@H]21 | - | - | 84.5 | - | - | ? | 0 | 0
CCC(Sc1nc2ccsc2c(=O)n1Cc1ccc(C(=O)O)cc1)C(=O)Nc1cccc(OC)c1 (stereo not given) | - | - | 74.7 | - | - | 0 | 0 | 0
CCn1c(=O)c(=O)n(CC)c2cc(S(=O)(=O)Nc3cc(C)ccc3C)ccc21 | 0 | 0 | 42.1 | 0 | 0 | 0 | 0 | 0
CCC1=C(OC(=O)N(CC)CC)N2C(=O)OC(=NCCOC)[C@]2(Cc2ccccc2)C2C1=CCC1C(=O)N(CC(=O)OC)C(=O)C12 (stereo not given in full) | - | 0 | - | - | 0 | - | - | -
COC(=O)C1C(c2cccc(C(F)(F)F)c2)NC(=O)N(Cc2ccccc2)C1C (stereo not given) | - | 0 | - | - | 0 | - | - | -
CC1=CC2=NC(=O)/C(=C\c3cc(C)n(-c4ccccc4F)c3C)C(=N)N2O1 | 0 | 0 | 41.0 | 0 | 0 | 0 | 0 | 0
CC1CN(C(C)CO)C(=O)c2cc(NC(=O)Nc3ccc(C(F)(F)F)cc3)ccc2OC1CN(C)C(=O)Nc1ccccc1 (stereo not given) | - | 0 | - | - | 0 | - | - | -
CCNC(=O)[C@@H]1[C@@H](CO)[C@@H]2Cn3c(ccc(-c4cccnc4)c3=O)[C@@H]2N1Cc1ccc2c(c1)OCO2 | - | - | 64.5 | - | - | 0 | 0 | 0
O=[N+]([O-])c1cc(S(=O)(=O)Nc2ccccc2)ccc1N1CCN(c2ccc(O)cc2)CC1 | 0 | 0 | - | 0 | 0 | - | - | -
COc1ccc(-c2[nH]ncc2N=Nc2cc(C)cc(C)c2)cc1 | 0 | 0 | - | 0 | 0 | - | - | -
O=C(Nc1ccccc1)C1CC=CC2CCN(Cc3ccccc3)C(=O)C21 (stereo not given) | - | 0 | - | - | 0 | - | - | -
CCCC(=O)N1CCN(Cc2ccc3c(c2)OCO3)CC1 | 0 | 0 | 0 | 0 | 0 | - | - | -
COc1ccc(NC(=O)N(C)CC2Oc3ccc(NC(=O)Cc4ccccc4)cc3C(=O)N(C(C)CO)CC2C)cc1 (stereo not given) | - | 0 | - | - | 0 | - | - | -
O=C(O)C=CC(=O)NCc1cn(-c2ccccc2)nc1-c1cccc(Br)c1 | - | 0 | - | - | 0 | - | - | -
SMILES | PfHsp40 yeast | Sa ugtP lethal | BioA inh-1 | Mtb betalactam | Sa RN4220 lethal | BioA inh-2 | HepG2 tox 2 | 3T3 cytotox 5
Cn1nnnc1SCC1=C(C(=O)O)N2C(=O)[C@@H](NC(=O)[C@H](O)c3ccccc3)[C@H]2SC1 | 0 | - | 0 | 0 | - | - | - | -
COC(=O)C1=C(c2ccc3ccccc3c2)CC2CCC1N2C(=O)NC(C)C (stereo not given) | - | 0 | - | - | 0 | - | - | -
COC(=O)C1=C(c2cc3ccccc3o2)CC2CCC1N2C(=O)N1CCC(O)CC1 (stereo not given) | - | 0 | - | - | 0 | - | - | -
CCc1nc2ccc(Br)cc2c(=O)n1-c1ccccc1C(F)(F)F | 0 | 0 | 59.9 | 0 | 0 | 0 | ? | 0
C=CCn1c(SCc2c(C(=O)OC)sc(N)c2C(=O)OC)nnc1-c1ccc(Br)cc1 | 0 | 0 | 59.3 | 0 | 0 | 0 | 0 | 0
CCc1ccc(-n2cc(-c3ccc([N+](=O)[O-])cc3)[nH]c2=S)cc1 | 0 | 0 | - | 0 | 0 | - | - | -
COc1cc(CCCN2C(=O)C(=O)NCC2C(C)O)cc(OC)c1OC (stereo not given) | - | 0 | - | - | 0 | - | - | -
CC(C)=CCC[C@](C)(OC1OC(COC2OC(CO)C(O)C(O)C2O)C(O)C(O)C1O)C1CC[C@]2(C)C1C(=O)CC1[C@@]3(C)CCC(OC4OC(CO)C(O)C(O)C4O)C(C)(C)C3CC[C@]12C (stereo not given in full) | - | 0 | - | - | 0 | - | - | -
Cc1cccc(C2c3[nH]c4ccccc4c3CCN2C(=O)CN2CCOC2=O)n1 (stereo not given) | 0 | 0 | 52.3 | 0 | 0 | 0 | 0 | 0
COc1cccc(-c2ccc3c(c2)[C@H]2[C@H](CCN2C(=O)C2CCC2)[C@@H](CO)N3)c1 | - | - | 59.8 | - | - | 0 | 0 | 0
CC=C(C)C(=O)NC(C)CN1C2=NCC(C(C)C)N2CC1Cc1ccc(OC)cc1 (stereo not given) | - | 0 | - | - | 0 | - | - | -
COc1ccc(CCNC(=O)c2cnc3n(c2=O)CCS3)cc1OC | 0 | 0 | 47.7 | 0 | 0 | 0 | 0 | 0
N#C/C(=C/c1cn(-c2ccccc2)nc1-c1cccc(OCc2ccc(F)cc2)c1)C(=O)NCCCn1ccnc1 | 0 | 0 | - | 0 | 0 | - | - | -
N#CC(=C1CCCN1)c1nc2ccccc2c(=O)[nH]1 | - | 0 | - | - | 0 | - | - | -
N#Cc1ccc(-c2ccc(C3Nc4ccccc4C(=O)N3O)o2)cc1 (stereo not given) | 0 | 0 | 0 | 0 | 0 | - | - | -
COC(=O)[C@@H]1[C@@H](CO)[C@@H]2Cn3c(ccc(-c4ccccc4)c3=O)[C@@H]2N1Cc1cccc(F)c1 | - | - | 41.7 | - | - | 0 | 0 | 0
COc1cc(CCCN2C(=S)NCC2CC2CCCCC2)cc(OC)c1OC (stereo not given) | - | 0 | - | - | 0 | - | - | -
COc1ccc(C2C3C(=O)N(C(C)(C)C)C(=O)C3[C@]3(Cc4ccc(Cl)cc4)C(=O)N(c4cccc(Br)c4)C(=O)N23)cc1 (stereo not given in full) | - | 0 | - | - | 0 | - | - | -
O=C1CC(c2ccc(OCCCCCOc3ccc(C4CC(=O)NC4=O)cc3)cc2)C(=O)N1 (stereo not given) | 0 | 0 | 0 | 0 | 0 | - | - | -

Assay outcomes from PubChem BioAssay.
